Measured values as given in PubChem BioAssay AID652040 (Broad Institute, 2013).
Potency and affinity values are given separately. Values without a mark were called inactive.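 How the source made its calls: active means falling luciferase signal whose fitted half-maximal concentration is at most twice the top tested dose; inconclusive means flat inhibition between 30 and 70% or a poor curve fit; inactive means the rest.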

experiment: off-target signal loss in HeLa-CEM21 co-culture – HeLa F-luc CTL cells, cherry-picked, counter-screen for HIV-1 Env fusion inhibitor project, dose response (AID 652040); details: HeLa-F-luc CTL cells with CEM21, firefly luciferase counterscreen; series mostly up to 35 µM; activity change, negative = inhibition: at the top concentration;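 further: 0% = median of neutral control wells and -100% = doxycycline 40 µg/mL wells; more negative values mean stronger loss of luciferase signal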

| SMILES | activity change, negative = inhibition |
| --- | --- |
| O=C(Nc1ccncc1)c1ccc(Cl)c(S(=O)(=O)N2CCc3ccccc32)c1 | 12.5% |
| CCOC(=O)[C@]12CCC=C1N(Cc1ccc3c(c1)OCO3)C(=O)[C@H](CC(=O)NCC13CC4CC(CC(C4)C1)C3)C2 | -46.5% |
| COc1ccc(Nc2ncc(C(=O)N3CCN(c4ccc(F)cc4)CC3)c3ccccc23)cc1 | -2.35% |
| CC(CCc1ccco1)NC(=O)CCc1nnc2ccc(NCc3ccccc3Cl)nn12 (centres undefined) | 55.1% |
| CC1(C(=O)NCc2ccc3c(c2)OCO3)CCN1Cc1csc2ccccc12 (centres undefined) | 17.9% |
| COc1ccc2c(c1)[nH]c1c(N3CCN(Cc4ccc5c(c4)OCO5)CC3)ncnc12 | 66.4% |
| COc1ccc(N2CCN(C(=O)C3CCC(Cn4c(=S)[nH]c5ccccc5c4=O)CC3)CC2)cc1 (centres undefined) | -0.686% |
| O=C(Nc1nc(-c2ccc3c(c2)OCO3)cs1)c1ccncc1 | 21.9% |
| COC(=O)[C@@]1(Cc2ccc(F)cc2)[C@H]2c3cc(C(=O)N(C)C)n(CCO)c3C[C@H]2CN1C(=O)c1ccccc1 | 15% |
| Cc1cc2ncn(S(=O)(=O)N3CCCCC3)c2cc1C | 3.5% |
| Cn1c(C(=O)N2CCN(c3nc4ccccc4s3)CC2)cc2sccc21 | -4.46% |
| Cc1nc2ccccc2c2oc(C(=O)NCc3ccc4c(c3)OCO4)cc12 | 36% |
| O=C(NNS(=O)(=O)c1ccc(F)cc1F)C1Cc2c(ccc3ccccc23)O1 (centres undefined) | 14.4% |
| CCCCOCCCNc1ncnc2c1[nH]c1ccccc12 | -11.8% |
| Cc1cc(Cl)c(S(=O)(=O)N2CCCC2)cc1OCC(=O)NC1CCCCC1 | 36.3% |
| c1csc(CNc2ncnc3sccc23)c1 | 0.664% |
| CSc1ncccc1C(=O)OCC(=O)Nc1ccc(C)c(S(=O)(=O)N2CCOCC2)c1 | 0.54% |
| COc1ccc(-c2cc(C(=O)NNC(=S)NC(=O)c3c(-c4ccccc4)noc3C)[nH]n2)cc1 | 1.89% |
| O=c1c2ccccc2nnn1CSc1nnc(COc2ccc(Cl)cc2)n1Cc1ccco1 | 26.2% [at 16 µM] |
| COc1ccc(S(=O)(=O)NNC(=O)C2Cc3c(ccc4ccccc34)O2)cc1 (centres undefined) | -2.1% |

| SMILES | activity change, negative = inhibition |
| --- | --- |
| Cc1onc(-c2ccccc2)c1C(=O)Nc1ccc(Br)cc1Cl | -7.96% |
| O=C(Nc1cccc(C(F)(F)F)c1)c1ccc(Cn2cc(Br)cn2)o1 | 36.3% |
| CCCn1c(Nc2nc3ccccc3n2C)nc2ccccc21 | 21.1% [at 16 µM] |
| Cc1ccc(NS(=O)(=O)c2cc(C(=O)N(C)C3CCN(C)CC3)ccc2Cl)cc1Cl | 11.1% |
| Cc1ccccc1-n1c(=O)c2ccccc2n2cnnc12 | 7.81% |
| Cc1[nH]c2ccccc2c1/C=N\NC(=O)c1ccccc1Cl | 34.2% |
| COC(=O)[C@H](Cc1ccccc1)NC(=O)Cn1cnc(C(=O)Nc2ccc(C)c(C)c2)n1 | 21.9% |
| CCCCCCCCN1C(=O)[C@H](CC(=O)NCc2cccs2)C[C@@]2(C(=O)OCC)CCCC=C12 | -59.3% |
| CCN(c1nc(N)c(C(=O)N=C(N)N)nc1Cl)C(C)C | 47.4% |
| O=C(COC(=O)c1cc(S(=O)(=O)N2CCOCC2)ccc1O)NCc1ccc2c(c1)OCO2 | 6.65% |
| COCCCn1c(-c2ccc(S(=O)(=O)N3CCOCC3)cc2)csc1=Nc1ccccc1 | 41.7% |
| CC(C)OCCCNc1ncnc2c1[nH]c1ccccc12 | 7.69% |
| Cc1cc(C(=O)N2CCC(C(=O)O)CC2)c(C(F)(F)F)o1 | -4.57% |
| Cc1ccccc1S(=O)(=O)NC(=O)C1(C)CCN1C(=O)CCc1ccc(Cl)cc1Cl (centres undefined) | 56.4% |
| N#Cc1ccc(CSc2nnc(COc3ccccc3)n2-c2ccccc2)cc1 | 52% |
| COC(=O)[C@@]12CCCN1[C@H](c1ccc(-c3ccc(F)cc3)c(OC)c1)[C@H]1C(=O)N(C)C(=O)[C@H]12 | 2.62% |
| CCOC(=O)[C@@H]1[C@H]2COc3cc(OC)ccc3[C@H]2N2C(=O)N(c3ccc(C(F)(F)F)cc3)C(=O)[C@]12C | 90% [at 16 µM] |
| CC1CCN(S(=O)(=O)c2cc(C(=O)N3CCN(c4ccccc4)CC3)ccc2Br)CC1 | 0.151% |
| CCN(CC)CCN(C(=O)c1cc(Cl)sc1Cl)c1nc2cc3c(cc2s1)OCO3 | 35.2% |
